Pf Dd2 inh: inhibitors of Plasmodium falciparum Dd2 growth; AID 1159554; activity change, % at 10 µM; 94,000 compounds, 2.3% hits; P. falciparum Dd2 growth, SYBR Green, 72 h; stronger effect = lower value; in the data active = activity change below about -80%; inconclusive = no clear call, values can overlap the other calls
C diff growth: C. difficile growth inhibition | Clostridium difficile clinical isolate growth, OD600, 24 h; stronger effect = lower value | growth activity, negative = inhibition, % at 16 µg/mL (by protocol) | 86,000 compounds, 0.25% hits;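 active = mean growth activity at or below -80% and every replicate also at or below -80%; inconclusive = mean at or below -80% but some replicate above -80%; inactive = mean growth activity above -80%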;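 also: 0% = DMSO wells and -100% = levofloxacin 16 µg/mL wells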
T cruzi growth-1: T. cruzi proliferation inhibition; inhibition, % at 8.34 µM; AID 624255; 77,000 compounds, 5.9% hits; T. cruzi beta-gal in NIH3T3, GalScreen luminescence, 90 h;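 active = mean inhibition above about 93%, with at least 55% of replicates each passing it, limit read from the data, passing the limit was not always enough; inconclusive = only one of those two conditions holds; inactive = neither condition holds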
T cruzi growth-2: inhibitors of T. cruzi proliferation. T. cruzi beta-gal in NIH3T3, GalScreen luminescence, 90 h. 5,600 compounds, 72% hits. inhibition, % at 8.35 µM. shares compounds with T cruzi growth-1;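 active = mean replicate inhibition above about 95% and at least 55% of replicates individually reaching it, limit read from the data; inconclusive = only one of the two criteria is met; inactive = neither criterion is met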
T cruzi growth-3: inhibitors of T. cruzi proliferation; T. cruzi beta-gal in NIH3T3, GalScreen luminescence, 90 h; shares compounds with T cruzi growth-1; 5,600 compounds, 21% hits; inhibition, % at 2.09 µM;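 active = mean inhibition above about 95%, with at least 55% of replicates also reaching it, limit read from the data; inconclusive = meets just one of the two conditions; inactive = meets neither condition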;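 also: plate controls were neutral control median for no effect and positive control median for full effect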
NIH3T3 tox: cytotoxicity in mouse NIH/3T3 fibroblasts; 5,600 compounds, 14% hits; shares compounds with T cruzi growth-1; NIH/3T3 viability, CellTiter-Glo ATP luminescence, 90 h; cytotoxicity (signal decrease), % at 8.35 µM;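 active = mean signal decrease across replicates above about 35% based on untreated-well scatter, with enough replicates individually passing, limit read from the data; inconclusive = no rule stated though some were filed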;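 also: 0% = median of neutral control wells and 100% = median of positive control wells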
3T3 cytotox 2: cytotoxicity in mouse NIH/3T3 fibroblasts; shares compounds with T cruzi growth-1; inhibition, % at 24.9 µM; NIH/3T3 viability, CellTiter-Glo ATP luminescence, 90 h; 5,600 compounds, 56% hits;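 active = mean loss of cell viability signal at or above a set limit, and enough replicates individually reaching it; inconclusive = meets only the mean limit or only the replicate share; inactive = meets neither condition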;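 also: 0% = median of neutral control wells and 100% = median of positive control wells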
An asterisk follows results filed as active; ? = inconclusive; . = no result given. Compounds with a hit are over-represented: about 6.7% of the library has one in this group of screens.

SMILES | Pf Dd2 inh | C diff growth | T cruzi growth-1 | T cruzi growth-2 | T cruzi growth-3 | NIH3T3 tox | 3T3 cytotox 2
COc1ccc(CN(C)C[C@@H]2OCCCC[C@H](C)Oc3ccc(NC(=O)Nc4ccc(OC)cc4)cc3C(=O)N([C@H](C)CO)C[C@H]2C)cc1 | -50 | . | 67 | . | . | . | .
COC(=O)C[C@@H]1CC[C@@H]2[C@@H](COc3ccc(NS(=O)(=O)c4cccc(F)c4)cc3C(=O)N2C)O1 | 19 | 1 | 19 | . | . | . | .
C[C@H]1CN([C@@H](C)CO)C(=O)c2cccc(NC(=O)c3cnccn3)c2O[C@@H]1CN(C)Cc1ccc(C(=O)O)cc1 | -14 | -3 | -10 | . | . | . | .
COCC(=O)N(C)C[C@@H]1Oc2cc(C#Cc3cccnc3)ccc2S(=O)(=O)N([C@@H](C)CO)C[C@H]1C | -18 | -3 | . | . | . | . | .
CCCC#Cc1ccc([C@@H]2[C@H](CO)N3CCCCN(CC4CC4)C[C@@H]23)cc1 | -62 | 5 | 70 | . | . | . | .
C[C@@H](NC(=O)C[C@H]1C[C@H]2c3cc(NC(=O)CC4CC4)ccc3O[C@H]2[C@@H](CO)O1)c1ccccc1 | -3 | 3 | 12 | . | . | . | .
COCC#Cc1cnc2c(c1)C(=O)N([C@@H](C)CO)C[C@H](C)[C@@H](CN(C)C(C)=O)O2 | 40 | -2 | -8 | . | . | . | .
CC(C)C#Cc1ccc([C@H]2[C@@H](C#N)N(C(=O)C3CC3)[C@H]2CO)cc1 | -30 | -3 | 92 | . | . | . | .
C[C@H](CO)N1C[C@H](C)[C@@H](CN(C)Cc2ccccc2)Oc2cc(-c3cncnc3)ccc2S1(=O)=O | -6 | -4 | 113* | 92 | ? | 38* | 70*
C[C@H]1CN([C@@H](C)CO)C(=O)c2cc(C#Cc3cccc(F)c3)cnc2O[C@@H]1CN(C)C(=O)C1CCCCC1 | -89* | . | 114* | 113* | 66 | 5 | 76*
C[C@@H]1CN([C@@H](C)CO)S(=O)(=O)c2ccc(-c3ccncc3)cc2O[C@@H]1CN(C)Cc1ccccc1 | -29 | 0 | 86 | . | . | . | .
C[C@H](CO)N1C[C@H](C)[C@H](CN(C)S(=O)(=O)c2ccccc2F)Oc2ncc(C#Cc3ccccc3)cc2C1=O | -55 | 3 | -10 | . | . | . | .
CCCC#Cc1ccc2c(c1)O[C@@H](CN(C)Cc1ccccn1)[C@@H](C)CN([C@@H](C)CO)S2(=O)=O | . | -11 | 74 | . | . | . | .
CC(C)CC#Cc1ccc2c(c1)O[C@@H](CN(C)C(=O)Nc1ccccc1)[C@H](C)CN([C@H](C)CO)S2(=O)=O | -43 | 2 | 121* | 108* | 93 | 23 | 88*
O=C(C[C@@H]1CC[C@H]2[C@@H](COC[C@H](O)CN2Cc2cccc(Cl)c2)O1)NCC1CCCCC1 | . | 56 | -26 | . | . | . | .
COc1ccc(-c2ccc([C@@H]3[C@H]4CN(C(=O)c5ccc(F)cc5)CCCCN4[C@H]3CO)cc2)cc1 | -21 | 4 | 71 | . | . | . | .
CN1C(=O)c2cc(NC(=O)c3cccc(Cl)c3)ccc2OC[C@H]2O[C@@H](CC(=O)NC3CCCCC3)CC[C@H]21 | -10 | -2 | 107* | 104* | 45 | 27 | 38*
O=C(C[C@@H]1CC[C@@H](NC(=O)Nc2ccccc2)[C@H](CO)O1)NCc1ccccn1 | 10 | 2 | 108* | -12 | -4 | -9 | 3
COCC(=O)N1CC2(C1)[C@H](c1ccccc1)[C@@H](CO)N2C(=O)c1ccncc1 | 13 | -4 | . | . | . | . | .
O=C(NCC[C@H]1CC[C@@H](NC(=O)C2CC2)[C@H](CO)O1)Nc1ccc(C(F)(F)F)cc1 | -25 | 20 | 8 | . | . | . | .
O=C(N[C@H]1CC[C@@H](CCNS(=O)(=O)c2ccc(Cl)cc2)O[C@@H]1CO)c1cccnc1 | 11 | 3 | -14 | . | . | . | .
OC[C@@H]1[C@H](c2ccc(C3=CCCC3)cc2)[C@H]2CN(CCC(F)(F)F)CCCCN12 | -77 | 2 | 103* | 100* | 58 | 15 | 103*
CCC(=O)N1C[C@H](C)[C@H](OC)CN(C)C(=O)c2cc(NC(=O)NC3CCCC3)ccc2OC[C@@H]1C | 7 | -9 | . | . | . | . | .
C[C@@H]1CN([C@@H](C)CO)S(=O)(=O)c2ccc(-c3cccnc3)cc2O[C@H]1CN(C)Cc1ccncc1 | -33 | 3 | 92 | . | . | . | .
C[C@H]1CN([C@@H](C)CO)C(=O)c2cc(/C=C/c3ccccc3)cnc2O[C@@H]1CN(C)C(=O)Nc1ccccc1F | -71 | -12 | 126* | 108* | 107* | -2 | 14
SMILES | Pf Dd2 inh | C diff growth | T cruzi growth-1 | T cruzi growth-2 | T cruzi growth-3 | NIH3T3 tox | 3T3 cytotox 2
Cc1ccc(-c2ccc3c(c2)O[C@H](CN(C)Cc2ccccc2)[C@H](C)CN([C@H](C)CO)S3(=O)=O)cc1 | -4 | 6 | 121* | 94 | 110* | 29 | 106*
COCC(=O)N1CC[C@@H]2[C@H]1c1cc(-c3cccc(F)c3)ccc1N(C)[C@H]2CO | 25 | -8 | 102* | 107* | 77 | -5 | 4
O=C(C[C@H]1C=C[C@H](NC(=O)c2ccccc2)[C@@H](CO)O1)NCc1ccncn1 | 20 | . | -19 | . | . | . | .
COc1ccccc1-c1ccc2c(c1)O[C@@H](CN(C)C)[C@@H](C)CN([C@H](C)CO)S2(=O)=O | -5 | -4 | -3 | . | . | . | .
C[C@@H]1CN([C@H](C)CO)C(=O)CCCn2nncc2CO[C@@H]1CN(C)Cc1cccc(C(=O)O)c1 | 1 | . | 7 | . | . | . | .
C[C@@H]1CN([C@@H](C)CO)C(=O)c2cc(C#CC3CC3)cnc2O[C@@H]1CN(C)C(=O)c1ccncc1 | 77 | . | -21 | . | . | . | .
COc1ccc(NC(=O)N(C)C[C@H]2OCCCC[C@H](C)Oc3ccc(NC(=O)Nc4ccc5c(c4)OCO5)cc3C(=O)N([C@H](C)CO)C[C@@H]2C)cc1 | 0 | 5 | 42 | . | . | . | .
C[C@H]1CN([C@@H](C)CO)C(=O)CCCn2cc(nn2)CO[C@H]1CN(C)C(=O)c1ccc2ccn(C)c2c1 | 6 | -3 | -132 | . | . | . | .
COc1cccc(C#Cc2ccc3c(c2)[C@H]2[C@H](CCN2S(=O)(=O)c2ccccc2)[C@H](CO)N3)c1 | -45 | -2 | 105* | 108* | 84 | 14 | 17
COc1ccc(S(=O)(=O)Nc2cccc3c2O[C@H](CN(C)S(=O)(=O)c2cccs2)[C@H](C)CN([C@H](C)CO)C3=O)cc1 | -19 | -18 | 17 | . | . | . | .
COc1ccccc1-c1ccc2c(c1)O[C@@H](CN(C)C(=O)c1ccccc1)[C@H](C)CN([C@@H](C)CO)S2(=O)=O | -43 | 1 | 17 | . | . | . | .

Assay outcomes deposited in PubChem by Broad Institute.
